Assay results from PubChem BioAssay.
Activity calls are given as the source filed them. Unless noted, how the calls were made is not given here.

Legend:
[1] = resazurin metabolic signal in HepG2 cells – cell-based, resazurin fluorescence, 24 h, PK04 Diversity Set, profiling panel (AID 1172); conditions: HepG2 viability, higher = more signal
[2] = budding yeast growth changes without added modifier – OD600, strain BY4716, 24 h, basal condition, primary screen (AID 1173); conditions: S. cerevisiae BY4716 growth, OD600, 24 h; higher = more signal, called active from +8 up or from −8 down
[3] = viability profiling in MM1S myeloma cells – cell-based, resazurin fluorescence, basal, 24 h, PK04 Diversity Set, profiling panel (AID 1174); conditions: higher = more signal, called active from +8 up or from −8 down;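 further: MM1S multiple myeloma cell line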
[4] = molecular target: Dihydroorotate dehydrogenase (quinone), mitochondrial (Plasmodium falciparum (isolate 3D7)) (UniProt Q08210); assay: inhibition of P. falciparum DHODH – biochemical, C-terminal His tag, absorbance 600 nm, primary screen (AID 1175); conditions: PfDHODH enzyme, DCIP absorbance 600 nm; higher = more signal, called active from +8 up or from −8 down;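 further: recombinant parasite enzyme with a five histidine tag at its C terminus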
Sequence of Dihydroorotate dehydrogenase (quinone), mitochondrial (Plasmodium falciparum (isolate 3D7)) (Q08210 whole entry, looked up): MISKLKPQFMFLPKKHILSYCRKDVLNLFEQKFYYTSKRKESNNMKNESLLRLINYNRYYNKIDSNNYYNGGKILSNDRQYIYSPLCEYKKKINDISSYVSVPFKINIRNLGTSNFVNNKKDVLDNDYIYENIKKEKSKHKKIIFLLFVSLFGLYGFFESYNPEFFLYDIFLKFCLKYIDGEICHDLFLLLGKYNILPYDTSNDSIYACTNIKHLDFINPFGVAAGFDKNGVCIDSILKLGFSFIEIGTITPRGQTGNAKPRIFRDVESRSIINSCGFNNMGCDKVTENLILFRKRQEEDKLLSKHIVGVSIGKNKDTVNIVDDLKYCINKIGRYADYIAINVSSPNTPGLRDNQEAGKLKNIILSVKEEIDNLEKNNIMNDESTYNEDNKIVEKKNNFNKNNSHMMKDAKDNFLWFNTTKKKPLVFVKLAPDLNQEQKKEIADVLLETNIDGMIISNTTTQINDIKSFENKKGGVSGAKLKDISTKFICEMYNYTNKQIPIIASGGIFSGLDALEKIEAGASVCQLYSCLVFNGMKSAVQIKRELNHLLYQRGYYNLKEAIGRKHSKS

[5] = inhibition of PAO1 biofilm formation – strain PAO1, LB-PBS medium, absorbance 600 nm, primary screen (AID 1176); conditions: P. aeruginosa PAO1 growth/biofilm, A600, 12 h; higher = more signal
[6] = growth modulation of vineyard yeast isolate – strain RM11-1a, OD600, basal, 24 h, primary screen (AID 1177);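 further: cultures grown under basal conditions with no added stressor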; conditions: S. cerevisiae RM11-1a growth, OD600, 24 h; higher = more signal, called active from +8 up or from −8 down
[7] = growth of efflux-deficient E. coli DRC39 – strain DRC39, OD650, 24 h, E. coli filamentation inducers, primary screen (AID 1178);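 further: growth measured as culture turbidity by optical density at 650 nm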; conditions: E. coli DRC39 acrAB, higher = more signal, called active from +8 up or from −8 down
[8] = growth of efflux-deficient E. coli DRC39 – strain DRC39, OD650, 48 h, E. coli filamentation inducers, primary screen (AID 1179);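 further: screen aims at cell division blockers that make cells filament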; conditions: E. coli DRC39 delta-acrAB growth, higher = more signal, called active from +8 up or from −8 down
[9] = viability profiling in RPMI8226 myeloma cells – cell-based, resazurin fluorescence, basal, 24 h, PK04 Diversity Set, profiling panel (AID 1180); conditions: higher = more signal;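 further: RPMI8826 multiple myeloma cell line at 5000 cells per well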
[10] = molecular target: E3 ubiquitin-protein ligase XIAP (Homo sapiens) (UniProt P98170); assay: small molecules binding XIAP protein – biophysical, small-molecule microarray, fluorescence 635 nm, primary screen (AID 1181); conditions: higher = more signal;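 further: score merges 667 nm emission and signal to noise over triplicate slides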
Sequence of E3 ubiquitin-protein ligase XIAP (Homo sapiens) (P98170 whole entry, looked up, the tested form may be a part): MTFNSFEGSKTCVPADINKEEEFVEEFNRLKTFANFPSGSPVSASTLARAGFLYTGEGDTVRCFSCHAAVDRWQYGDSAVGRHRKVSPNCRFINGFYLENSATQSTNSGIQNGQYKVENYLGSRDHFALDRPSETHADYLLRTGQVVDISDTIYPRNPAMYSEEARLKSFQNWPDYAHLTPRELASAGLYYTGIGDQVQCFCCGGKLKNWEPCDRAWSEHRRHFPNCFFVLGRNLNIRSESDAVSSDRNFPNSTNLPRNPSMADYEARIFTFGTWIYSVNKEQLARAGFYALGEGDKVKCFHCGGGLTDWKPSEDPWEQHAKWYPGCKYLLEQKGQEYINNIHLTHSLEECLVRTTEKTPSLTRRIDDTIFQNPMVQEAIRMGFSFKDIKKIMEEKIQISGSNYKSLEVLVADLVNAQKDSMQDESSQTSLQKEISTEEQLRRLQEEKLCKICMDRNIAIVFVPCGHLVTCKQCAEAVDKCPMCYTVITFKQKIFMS

[11] = tested on: XIP peptide (Xip251-270) binding; assay: XIP fragment 251-270 binding compounds – biochemical, small-molecule microarray, fluorescence 635/667 nm, 0.1 µg/mL protein, primary screen (AID 1182); conditions: fluorescent protein binding, 635 nm, higher = more signal, called active from +8 up or from −8 down
XIP peptide (Xip251-270) = assay: compounds binding XIP fragment 251-270 – biochemical, small-molecule microarray, fluorescence 635/667 nm, 0.5 µg/mL protein, primary screen (AID 1183); conditions: fluorescence 635 nm, higher = more signal
[12] = blood-stage malaria parasite viability loss – strain 3D7, DAPI fluorescence, 100 nL, primary screen (AID 1184);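 further: parasites grown inside human red blood cells in medium with human serum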; conditions: P. falciparum 3D7 growth, 3 d, higher = more signal
[13] = molecular target: Homeobox protein Hox-A13 (Mus musculus) (UniProt Q62424); assay: disruptors of Hoxa13 oligonucleotide interaction – biochemical, fluorescence polarization, labeled oligonucleotide, primary screen (AID 1185); conditions: Hoxa13:DNA binding, 15 min, higher = more signal, called active from +8 up or from −8 down
Sequence of Homeobox protein Hox-A13 (Mus musculus) (Q62424 whole entry, looked up): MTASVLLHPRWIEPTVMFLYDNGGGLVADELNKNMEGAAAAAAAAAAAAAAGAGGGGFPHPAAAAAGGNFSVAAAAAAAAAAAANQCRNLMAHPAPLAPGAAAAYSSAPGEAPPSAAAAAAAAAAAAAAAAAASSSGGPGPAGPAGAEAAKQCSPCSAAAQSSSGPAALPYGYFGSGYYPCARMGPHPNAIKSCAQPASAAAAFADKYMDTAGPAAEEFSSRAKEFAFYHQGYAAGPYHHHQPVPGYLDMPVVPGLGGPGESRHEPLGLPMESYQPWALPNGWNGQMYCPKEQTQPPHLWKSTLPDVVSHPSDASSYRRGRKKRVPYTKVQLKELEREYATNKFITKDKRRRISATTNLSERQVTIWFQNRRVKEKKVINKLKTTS

[14] = blockers of DNA damage checkpoint Chk1 activation – imaging, HeLa, hydroxyurea, phospho-Chk1 antibody, percent positive cells, primary screen (AID 1186); conditions: hydroxyurea-induced phospho-Chk1 immunofluorescence imaging, higher = more signal
[15] = blockers of DNA damage checkpoint Chk1 activation – imaging, HeLa, hydroxyurea, phospho-Chk1 nuclear intensity, primary screen (AID 1187); conditions: hydroxyurea-induced phospho-Chk1 immunofluorescence imaging, higher = more signal

Structure (SMILES) | z-score [1] | z-score [2] | z-score [3] | composite z-score [4] | z-score [5] | z-score [6] | z-score [7] | z-score [8] | z-score [9] | composite z-score [10] | composite z-score [11] | composite z-score (XIP peptide (Xip251-270)) | z-score [12] | z-score [13] | z-score [14] | z-score [15]
O=C1O[C@@H](c2ccccc2)[C@@H](c2ccccc2)N2[C@@H](c3ccc(O)cc3)[C@]3(C(=O)Nc4ccccc43)[C@@H](C(=O)O)[C@H]12 | -0.253 | -0.922 (inactive) | -0.14 (inactive) | -1.42 (inactive) | 0.697 (inactive) | -0.472 (inactive) | -0.0134 (inactive) | -0.831 (inactive) | 0.393 | 0.125 | 1.27 (inactive) | 0.632 | -1.73 | -4.72 (inactive) | 0.482 (inactive) | 0.166 (inactive)
CC(C)(C)N1CC=CC23O[C@@H]4C=CCCOC(=O)C4[C@H]2C(=O)N(CCCCCO)[C@@H]3C1=O (some centres undefined) | -0.214 | -0.312 (inactive) | 0.287 (inactive) | -0.16 (inactive) | -0.36 (inactive) | 0.449 (inactive) | 0.251 (inactive) | 0.762 (inactive) | 0.384 | 0.329 | 0.615 (inactive) | 0.12 | 0.519 | -4.56 (inactive) | -1.05 (inactive) | -1.13 (inactive)
COCCOC(=O)N1C(=O)[C@@]2(c3cc(C#Cc4ccc(OC)cc4)ccc31)[C@H](c1ccc(O)cc1)N1[C@H](c3ccccc3)[C@H](c3ccccc3)OC(=O)[C@H]1[C@@H]2C(N)=O | -0.422 | -0.306 (inactive) | -1.02 (inactive) | -0.0395 (inactive) | 0.898 (inactive) | 0.0054 (inactive) | 0.761 (inactive) | 0.0669 (inactive) | -2.3 | -0.0559 | -0.0296 (inactive) | 0.754 | -0.687 | -1.15 (inactive) | -0.425 (inactive) | -0.461 (inactive)
CC1CC/C=C\[C@H]2OC34C=CCN(Cn5nnc6ccccc65)C(=O)[C@H]3N(CCO)C(=O)[C@@H]4C2C(=O)O1 (some centres undefined) | 0.831 | -0.895 (inactive) | 0.869 (inactive) | -0.895 (inactive) | 0.773 (inactive) | -0.943 (inactive) | 0.673 (inactive) | -0.108 (inactive) | 1.04 | 0.235 | 0.711 (inactive) | 0.855 | -0.611 | -5.38 (inactive) | -0.384 (inactive) | -0.173 (inactive)
NC(=O)NCC#Cc1ccc2c(c1)[C@]1(C(=O)N2)[C@H](c2ccc(O)cc2)N2[C@H](c3ccccc3)[C@H](c3ccccc3)OC(=O)[C@H]2[C@@H]1C(=O)N1CCCCCCC1 | 0.855 | 1.16 (inactive) | 0.949 (inactive) | -0.127 (inactive) | 1.1 (inactive) | 1.96 (inactive) | 1.04 (inactive) | -0.817 (inactive) | 1.36 | -0.0925 | 0.145 (inactive) | 0.469 | 0.308 | 1.52 (inactive) | -0.374 (inactive) | -0.693 (inactive)
COCCOC(=O)N1C(=O)[C@@]2(c3cc(C#CC4(O)CCCCCC4)ccc31)[C@H](c1ccc(OCCO)cc1)N1[C@H](c3ccccc3)[C@H](c3ccccc3)OC(=O)[C@H]1[C@@H]2C(=O)NC[C@H](O)c1ccccc1 | -0.259 | 0.685 (inactive) | -0.596 (inactive) | 1.74 (inactive) | 1.91 (inactive) | 2.62 (inactive) | 0.393 (inactive) | 0.0869 (inactive) | 0.406 | -0.16 | 0.437 (inactive) | 0.723 | -2.27 | 2.7 (inactive) | 0.0412 (inactive) | 0.0764 (inactive)
O=C(CS)NCCCCCNC(=O)[C@@H]1C[C@@H]2C(=O)N[C@@H](Cc3ccccc3)C(=O)N2[C@@H]1c1ccc(O)cc1 | -0.204 | -0.391 (inactive) | 0.0755 (inactive) | 0.0126 (inactive) | -0.0338 (inactive) | 0.349 (inactive) | 0.411 (inactive) | 0.904 (inactive) | 0.252 | -0.0282 | 0.508 (inactive) | 0.562 | -0.14 | -2.5 (inactive) | 0.83 (inactive) | 0.886 (inactive)
CN1C(=O)C2C(C1=O)C1C=C(CCCO)C2C(c2ccc(CN3CCCC3)cc2)N1C (centres undefined) | -1.03 | 1.04 (inactive) | -1.78 (inactive) | -3.89 (inactive) | -1.02 (inactive) | 0.626 (inactive) | -0.815 (inactive) | -0.296 (inactive) | -0.802 | 0.182 | 0.413 (inactive) | -0.598 | -1.27 | -7.16 (inactive) | -0.0348 (inactive) | 0.185 (inactive)
CCOc1ccc(N2C(=O)/C(=C/C=C/c3ccccc3OC)S(=O)(=O)C2c2cccc([N+](=O)[O-])c2)cc1 (centres undefined) | 1.28 | -1.52 (inactive) | -2.33 (inactive) | -1.74 (inactive) | 1.07 (inactive) | -1.44 (inactive) | 0.777 (inactive) | 0.765 (inactive) | -0.548 | 0.0264 | -0.735 (inactive) | -0.299 | 0.418 | 1.37 (inactive) | -0.322 (inactive) | -0.16 (inactive)
